# A549 viability: A549 cytotoxicity, counter-screen for Nrf2 inhibitors; A549 ARE-Fluc cells, CellTiter-Fluor viability, 18-24 h; Potency, µM (doses to about 46 µM), for the others: at the highest dose activity change, negative = cytotoxicity, actives largely listed as inhibitors; 390,000 compounds, 0.16% hits; AID 504648; also: % is scaled to controls: 0 for no effect and ±100 for the full control effect
#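 Cytotoxicity counterscreen: CellTiter-Fluor fluorescence was measured in A549 ARE_Fluc cells after 18-24 h of compound exposure in a concentration series. The subsequent BugLite luminescent read reports ARE-luciferase activity.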
# Nrf2 block: blocks Nrf2 signaling; A549 ARE-Fluc reporter, luciferase luminescence, 18-24 h; Potency, µM (titrated, usually from 46 µM), for inactives: top-dose activity change, negative = inhibition, hits mostly inhibitors; 360,000 compounds, 2.1% hits; AID 504444; also: % is scaled to controls: 0 for no effect and ±100 for the full control effect; nearly all actives have a fitted effect of over 60% in size
#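 Cells were seeded and rested 2 h, then exposed to compounds for 18-24 h. CellTiter-Fluor was read first as a viability measure. BugLite was added 15 min before the final luminescent read of ARE-luciferase activity in A549 cells.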
# HepG2 tox: HepG2 cytotoxicity, counter-screen for TGF-b inhibitors; HepG2 CAGA-GFP viability, ATP luminescence, 18 h; Potency, µM (titrated, usually from 46.1 µM), inactives show at the highest dose activity change, negative = cytotoxicity, hits mostly cytotoxic; 410,000 compounds, 0.76% hits; AID 588856
#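 CellTiter-Glo luminescence gave cytotoxicity after 18 hours at 37 degrees C. The cells were HepG2 CAGA-GFP in 1% FBS DMEM, stimulated with 500 pg/mL TGF-beta after compound addition. %Activity was normalised to no-cell wells (complete cell-killing) and DMSO (no toxicity), and curves were fitted and classified.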
# TGFb inhibitor: blocks TGF-b signaling | HepG2 CAGA-GFP TGF-b/SMAD3 reporter, GFP fluorescence, 18 h; TGF-beta stimulated, 500 pg/mL final | Potency, µM (doses to about 46.1 µM), inactives show at the top dose activity, negative = inhibition, hits mostly inhibitors | 410,000 compounds, 1.2% hits | AID 588855; also: % is scaled to controls: 0 for no effect and ±100 for the full control effect; nearly all actives have a fitted effect of over 65% in size
#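 HEPG2 CAGA-GFP reporter cells (1000/well, DMEM with 1% FBS) received compounds, then recombinant TGF-beta at 500 pg/mL final for 18 hours at 37 degrees C. Per-cell GFP summed per well was normalised to unstimulated and stimulated DMSO controls before curve fitting.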
# Nrf2 activator: activates Nrf2 signaling; AREc32 ARE-luciferase reporter (MCF7-derived line), luminescence, 24 h; 410,000 compounds, 0.31% hits; Potency, µM (highest dose often 46.1 µM), without a hit: at the highest dose activation, usual class: activators; also: % of control where 0% means no effect; nearly all actives have a fitted effect of over 65% in size
#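 Luminescent ARE reporter assay in AREc32_Fluc cells: overnight plating at 37 deg C, 24 hr compound incubation, Steady-Glo added, 30 min RT before reading.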
# The depositor's hits bear a star; ? = inconclusive; . = not tested or not shown; [ ] = remark or other dose. Only some compounds are listed: those with a hit (about 3.6% of all), similar ones and a draw of the others. Calls follow the shape of the dose curve; as a rule, active = well fitted curve in the direction sought with a large enough effect; inconclusive = small, poorly fitted or top-dose-only effect, or another doubt; inactive = no such curve, though single readings can be large; an effect the other way counts as inactive or inconclusive. Potency is read from the fitted curve at half-maximal effect.
SMILES,A549 viability,Nrf2 block,HepG2 tox,TGFb inhibitor,Nrf2 activator
CCN(CC)c1ccc(NC(=O)CN2CCN(c3ccccc3F)CC2)cc1,0.8%,.,-18.9%,-7.6%,0.4%
CN(C)S(=O)(=O)c1cccc(-c2nn(-c3ccccc3)cc2/C=C2\SC(=S)NC2=O)c1,?,16.4µM*,-7.7%,12.6µM*,4.4%
Cc1cccc(NC(=O)C23CCC(C)(C(=O)O2)C3(C)C)c1 (configuration not stated),5.5%,15.4%,10.6%,-4.2%,0.1%
Cc1cc(C)cc(N=Cc2ccc([N+](=O)[O-])s2)c1,0.6%,-5.5%,-55.0%,11.2µM*,?
Cc1ccccc1Nc1nc(N)c2ccccc2n1,-3.3%,?,11.2µM*,-8.6%,-0.2%
O=C1CCC(C(=O)N2CCCC2)CN1Cc1cccc(C(F)(F)F)c1 (configuration not stated),1.3%,2.9%,1.8%,-28.1%,0.4%
COc1ccc(-c2cc(C(F)(F)F)nc(SCC(=O)Nc3ccc(C(C)=O)cc3)n2)cc1,-28.6%,23.1µM*,-24.7%,?,-0.8%
CCCCc1nnc(NC(=O)CSCc2cc(=O)n3ccsc3n2)s1,-1.8%,11.4%,-0.2%,4.0%,-0.2%
CCOC(=O)c1ccc(NC(=S)NC2CC(C)(C)NC(C)(C)C2)cc1,-2.1%,.,11.2µM*,?,3.7%
COCCCNC(=O)CSc1nc2cc3c(cc2c(=O)n1CCCC(=O)NCc1ccc(OC)cc1)OCO3,-10.7%,-8.0%,1.2%,18.0%,2.5%
COc1ccc2[nH]c3c(=O)n(/N=C/[C@H]4C(C)C=C(C)CC4C)c(=O)[nH]c3c2c1 (some centres not stated),-20.0%,?,7.08µM*,5.01µM*,5.9%
CC(=O)N1N=C(c2ccc(C)cc2)OC1c1ccc(Br)cc1 (configuration not stated),10.1%,?,-11.0%,2.1%,6.9%
C/C(=N\NC(=O)CSCc1ccccc1Br)c1cccc([N+](=O)[O-])c1,-2.3%,?,-3.3%,-0.5%,-0.4%
COc1ccc(N2CCN(C(=S)Nc3cccc(C)c3C)CC2)cc1,?,25.9µM*,-6.9%,-14.1%,0.1%
COc1ccccc1NC(=O)CCn1nc(-c2ccccc2)c2ccccc2c1=O,?,23.1µM*,-38.0%,.,3.5%
O=C(COC(=O)/C=C/c1cccc([N+](=O)[O-])c1)NCCCN1CCCC1=O,-0.2%,-3.8%,-2.6%,-11.0%,20.1%
COc1ccccc1C(C[N+](=O)[O-])c1c(N)n(C)c(=O)n(C)c1=O (configuration not stated),?,11.6µM*,10µM*,7.08µM*,?
CCCCCCCCCCCCCCCC[n+]1ccc(C)c2ccccc21,.,.,11.2µM*,7.08µM*,.
O=S(=O)(Nc1ccccc1N1CCCCC1)c1ccc(Cl)s1,-2.6%,-16.0%,-84.0%,0.0%,0.4%
Cc1ccc(O)c(C(CC(=O)NC(C)C)c2ccccc2)c1 (configuration not stated),5.2%,-18.3%,-41.4%,?,-0.1%
COc1ccc(OC)c(-c2cc(C(=O)Nc3sc4c(c3C#N)CCC(C)C4)c3ccccc3n2)c1 (configuration not stated),0.5%,-8.4%,-15.0%,7.2%,-0.5%
CCOc1cc(N2CCOCC2)c(OCC)cc1NC(=O)CN1CCCC(C)C1 (configuration not stated),-3.0%,-23.2%,1.5%,8.1%,1.8%
Cc1ccc(OCC(=O)N2CCC(Cc3ccccc3)CC2)c([N+](=O)[O-])n1,1.0%,-11.3%,-10.3%,6.2%,0.1%
CCOC(=O)c1c2c(n(-c3ccc(OC)cc3)c1C)C(=O)C(=O)c1ccccc1-2,?,?,3.16µM*,?,-3.1%
CCC(=O)N1c2ccccc2-c2nnc(SC)nc2OC1c1ccc(OC)c(OC)c1 (configuration not stated),3.1%,-5.5%,-31.5%,1.6%,1.7%
SMILES,A549 viability,Nrf2 block,HepG2 tox,TGFb inhibitor,Nrf2 activator
Cc1cccc(Cl)c1NC(=O)N1CCN(c2ccnc3cc(Cl)ccc23)CC1,-11.1%,9.2µM*,-6.5%,-10.1%,0.4%
Cn1c(Sc2ccc(Br)cc2)c(C=O)c2ccccc21,0.1%,-16.0%,-4.1%,-22.1%,9.2%
Cc1ccc(C)c(N2CCN(C(=O)c3cc(S(=O)(=O)N4CCOCC4)cn3C)CC2)c1,3.6%,?,-16.6%,-7.8%,-0.6%
COc1ccc(C(=O)Cn2nnc(-c3ccccc3NC(=O)c3ccco3)n2)cc1,?,18.4µM*,3.4%,-25.8%,0.6%
O=C(COC(=O)/C=C/c1ccccc1[N+](=O)[O-])Nc1ccc2[nH]c(=O)[nH]c2c1,1.7%,-0.8%,-15.1%,-9.7%,11.2µM*
CC(=O)c1c(C)[nH]c(C(=O)OCc2nnc(-c3ccccc3)o2)c1C,-14.6%,20.6µM*,-6.8%,-4.0%,3.1%
Cc1ccc(NC(=S)Nc2ccc(C(C)C)cc2)cc1S(=O)(=O)N1CCCCCC1,?,11.6µM*,-51.1%,?,11.1%
CCOc1ccc(NC(=O)CSc2nnc3scc(-c4ccc(Cl)cc4)n23)cc1,0.3%,?,-0.2%,3.0%,0.3%
CCOC(=O)c1ccc(N2C(=O)C3CC=CCC3C2=O)cc1 (configuration not stated),2.4%,10.5%,0.7%,24.1%,0.4%
CCOc1cc(CNCCCN2CCOCC2)cc(Br)c1OCC(=O)Nc1cccc(C(F)(F)F)c1,-9.6%,1.7%,17.8µM*,?,-5.5%
c1ccc(CCNc2ccnc3cc4ccccc4cc23)cc1,-13.0%,?,11.2µM*,?,0.2%
CC(=O)c1c(C)oc2ccc(NS(=O)(=O)c3ccc(C(C)C)cc3)cc12,-3.6%,13µM*,-21.6%,-9.1%,4.2%
CC(C)=CCC/C(C)=C/CNC(=O)C[C@H]1C[C@H](C(=O)N2CCCCC2)[C@@]2(CCc3ccccc3)c3[nH]c4cc(CCC(=O)N(C)C)ccc4c3CCN2C1=O,?,?,9.9%,-3.9%,-0.6%
CC(C)Nc1ccc(Nc2ccnc3cc4ccccc4cc23)cc1,?,?,11.2µM*,?,-2.4%
C=CCN(CC=C)C(=O)c1ccc2nc(Cc3ccc(OC)c(OC)c3)oc2c1,-7.3%,?,-19.0%,?,-0.5%[9.22 µM]
COc1cccc(C(=O)Nc2cc(Cl)c(O)c(Cl)c2)c1,2.3%,6.4%,-43.4%,-18.5%,3.98µM*
COc1ccccc1-c1nnc(SCC(=O)c2ccc(F)cc2)n1-c1ccccc1,-12.0%,-18.9%,-23.9%,-23.0%,3.3%
N#Cc1cccc(NC(=O)CNC(=O)Cc2ccccc2)c1,-0.3%,13.0%,-8.0%,-1.8%,2.0%
COc1ccc(CC(=O)c2ccc(OC)c(OC)c2C)cc1OC,-4.4%,?,1.1%,?,0.2%
CCCC(c1nnnn1Cc1ccc2c(c1)OCO2)N1CCC(C(N)=O)CC1 (configuration not stated),2.2%,4.1%,20µM*,-2.4%,0.1%

# Assay outcomes deposited in PubChem BioAssay by National Center for Advancing Translational Sciences (NCATS).
